Each structure is given as a SMILES string. The campaign covered roughly 290,000 compounds. About 3,000 (1%) were called active. For the sample, actives were picked, then their nearest neighbours and some compounds at random. Unmarked numbers belong to inactive results. No stated cut-off is given here; in the data, active means inhibition mostly above about 36% (no sharp cut-off); inactive means mostly below about 34%.

This passage reports inhibition results from PubChem BioAssay AID1578 (Sanford-Burnham Center for Chemical Genomics, 2009).

The experiment in a line: inhibition of NOD1-driven NF-kB reporter – cell-based, luminescence, uHTS, primary screen (AID 1578).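 Further: HEK-293T reporter cells stimulated with the NOD1 agonist gamma-tri-DAP.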 The following applies: NOD1-driven NF-kB luciferase reporter cells, at 4 µM, active compounds read high. On the technique in general: In a reporter assay the amount or activity of a reporter protein is the signal.
Regarding `Oc1c(Cl)cc(Cl)c2c1NCCC2`, the inhibition (commonly the relative decrease from the control value, in per cent) is -5.4%.
As for `COc1cccc(C2CC(c3ccc(Cl)cc3)Nc3nc(N)nn32)c1` (centres undefined), the inhibition was 13.7%.
As for `CCOc1ccc(N/C(N)=N/c2nc(C)cc(C)n2)cc1`, the inhibition was -34.6%.
For `CCN1CCN(C(=O)c2ccc(-c3nc4ccccc4s3)s2)CC1` the value was -43.4%.
For `CNCc1cc(Cl)cc(OC)c1OC(C)C` the value was 44.6% (active); for `O=C(Cc1ccc(Br)cc1)NC1CCCc2ccccc21` (centres undefined), -30.2%.
Take `CN(C)C(CNc1ncnc2sccc12)c1ccccc1` (centres undefined): the inhibition is 4%.
For `COc1cccc(=O)c2c(C)n(-c3ccc(C(=O)O)cc3)c(C)c12` the value was 58.9% (active); for `S=c1[nH]nc(C23CC4CC(CC(C4)C2)C3)n1Cc1ccco1`, 1.2%.
For `COc1cccc(CN(C)CC(=O)NCc2ccccc2Cl)c1` the value was 8.1%.
Regarding `O=S(=O)(NCC1CCCO1)c1ccc(-c2ccc(Cl)cc2)cc1` (centres undefined), the inhibition was 9.5%.
For `O=C(O)c1cccc(CN2C(=O)S/C(=C/c3ccccc3[N+](=O)[O-])C2=O)c1` the value was 3.9%.
For `Cc1ccc(S(=O)(=O)c2nc(S(C)(=O)=O)sc2N2CCCCCC2)cc1` the value was 32.4%.
Turning to `CC(C)c1ccc(NC2CCCN(C(=O)c3cccc(N4CCNC4=O)c3)C2)cc1` (centres undefined), the inhibition was 30.5%.
Consider `O=C(CCC(=O)OCC(=O)c1ccc(Br)cc1)NC1CCCCC1`, for which the inhibition is -4.2%.
For `COCCNC(=O)C(c1ccc(OC)cc1)N(Cc1ccco1)C(=O)CCC(=O)Nc1ccccn1` (centres undefined) the value was 19.2%; for `Cc1cc(Sc2nnc(/N=C/N(C)C)s2)c2ccccc2n1`, 46.4% (active).
For `Cc1ccc(N(c2ncnc(N)c2[N+](=O)[O-])C2CCCCC2)cc1` the value was 22.2%; for `CC1CN(C(=O)COC(=O)c2cc(Cl)ccc2[N+](=O)[O-])CC(C)O1` (centres undefined), -25.3%.
For `O=C1CSC(c2cn(-c3ccccc3)nc2-c2ccccc2)N1Cc1ccco1` (centres undefined) the value was 51.6% (active); for `CC(=O)c1cccc(NC(=O)c2ccc(C(=O)Nc3cccc(C(C)=O)c3)nc2)c1`, -11.1%; for `Nc1nnnn1/N=C/C=C/c1ccccc1`, 10.1%.
With `COC(=O)N/N=C(\C)c1ccc2ccccc2c1OC(F)F`, the inhibition was -30%.
For `CCC(=O)Nc1sc2c(c1C(=O)N(C)C)CCCCC2` the value was -18.5%; for `O=Cc1c(NCCN2CCCC2)c2ccccc2[nH]c1=O`, 0.2%; for `Nc1nc(CCl)nc(N(c2ccccc2)c2ccccc2)n1`, 50.5% (active).
For `COc1ccc(/C=C/c2c(-c3ccc(OC)cc3)oc3ccc(-c4ccc(OC)cc4)cc23)cc1` the value was -16.5%; for `CCO[C@H]1OC(C(=O)N2CCN(C)CC2)=C[C@@H](C)[C@@H]1CCCO`, -35.3%.
For `C/C(=N\NC(=O)c1ccccc1O)c1ccc(Br)s1` the value was 8.3%; for `O=C(Cc1ccc(Br)c2ccccc12)N/N=C/c1ccccn1`, 7.4%; for `CCOc1cccc(/C=N/Nc2nc(N3CCCC3)nc(N3CCCC3)n2)c1O`, 33.4% (active).
As to `COc1ccccc1-c1nc(-c2ccccn2)no1`, the inhibition is 27.3%.
For `O=C(CCS(=O)(=O)c1ccccc1)Nc1nncs1`, the inhibition was 3.3%.
For `COc1ccc(CCNC(=O)C2CCN(S(=O)(=O)c3ccc4c(c3)oc(=O)n4C)CC2)cc1OC` the value was -10.7%; for `O=C(CCCNS(=O)(=O)c1cccc2nsnc12)NCc1ccc(Cl)cc1`, -12%; for `c1ccc(-c2cc(-c3ccccc3)on2)cc1`, -10%.
For `C=C1CCC[C@]2(C)C[C@H]3OC(=O)C(CNCC(OC)OC)[C@H]3CC12` (some centres undefined) the value was -18%.
As to `O=C(Cc1ccc(Br)cc1)OCC(=O)N1CCc2ccccc2C1`, the inhibition was -12.8%.
For `CCCCn1c(SCC(=O)Nc2nnc(C)s2)nnc1-c1ccoc1C` the value was 8.6%.
For `Oc1c(Br)cc(Br)cc1C=NCc1ccc(F)cc1` the value was 64.2% (active).
As to `O=C(Cn1c(=O)oc2cc(S(=O)(=O)N3CCCC3)ccc21)N1CCN(c2ccccn2)CC1`, the inhibition is -8%.
For `COC(=O)c1c(NC(=O)C(C)C)sc(C(=O)N2CCOCC2)c1C` the value was 5.6%.
Regarding `Cc1ccc(NC(=S)NNC(=O)c2c(Cl)c(C)nn2C)cc1`, the inhibition is 0%.
For `NC(=O)CCc1nc2cc(C(F)(F)F)ccc2n(Cc2ccccc2)c1=O` the value was -13%.
For `C(=N\Nc1ccccn1)/c1c[nH]c2ccccc12` the value was 10.9%.
For `O=S(=O)(c1ccc(Cl)s1)N1CCN(c2ncccn2)CC1` the value was -11.8%; for `C=CCOc1ccccc1CNc1ccc2c(c1)OCCO2`, 58.5% (active); for `CC(=O)Nc1ccc(-c2csc(-c3cccnc3)n2)cc1`, -31.8%.
In the case of `CCOC(=O)c1c(-c2ccccc2)csc1NC(=O)c1cc(S(=O)(=O)N2CCOCC2)ccc1C`, the inhibition was -1.6%.
For `CCCNC(=S)N1CCC(C(=O)c2ccc(F)cc2)CC1` the value was -20.1%; for `O=C(NC1=NCCS1)C12CC3CC(CC(C3)C1)C2`, -23.8%; for `COc1ccc(S(=O)(=O)N(C)C)cc1NC(=O)COC(=O)CC1CCCC1`, 41.4% (active).
For `CC(=O)Oc1ccc2nc(/C=C/c3ccccc3)oc(=O)c2c1` the value was -9.3%; for `CCOc1ncccc1C(=O)N1CCN(C(c2ccccc2)c2ccccc2)CC1`, -13%; for `O=C1N/C(=N\N=C\c2cccnc2)SC1Cc1ccc(SC(F)F)cc1` (centres undefined), 106% (active).
For `CCCOc1ccc(N2C(=O)CC(N(CCc3ccc(OC)c(OC)c3)C(=S)Nc3ccccc3)C2=O)cc1` (centres undefined) the value was -8.1%; for `Cc1cc(C)c2c(N)c(C(=O)c3ccccc3Cl)sc2n1`, 0.3%; for `CCOC(=O)c1[nH]cnc1C(=O)Nc1cccc(OC)c1`, -3.5%.
In the case of `COc1cccc(/C=C/C(=O)c2ccc(NC3=NCCCS3)cc2)c1`, the inhibition was -44.4%.
For `Cn1c(=O)c2c(nc(N/N=C/c3ccc(OC(=O)c4ccco4)cc3)n2Cc2ccccc2)n(C)c1=O` the value was 26.6%; for `O=C1CCN(CCCc2ccccc2)CCN1[C@H](CO)Cc1ccccc1`, -31.4%; for `CN(C)CCNC(=O)/C(=C/c1ccc(-c2cccc(Cl)c2)o1)NC(=O)c1ccccc1`, 112% (active).
For `O=C(Nc1sc2c(c1C(=O)O)CCC2)c1ccccc1Cl` the value was 17.5%; for `Cc1cc(/C=N/N2CCN(C)CC2)c(C)n1-c1ccc(Cl)cc1`, -8.4%.
